Data taken from PubChem BioAssay AID1076 (NMMLSC, 2008).
Values without a mark were called inactive.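 The calls were made as follows: active = cell event count below 40, meaning activity score above 60 where score is 100 minus count; inactive = the rest.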

Experiment: LNCaP cell loss by flow event count, confirmation, cytotoxicity control for prostate differentiation activator project, single point (AID 1076);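 also: counts scatter-gated live cells after medium removal discards detached dead cells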
Conditions: flow cytometry event count, 4 d, at 100 µM, stronger effect = lower value

SMILES | cell event count
CSc1nc2ccc(Nc3nc(N4CCOCC4)nc(N4CCOCC4)n3)cc2s1 | 48
Nc1ccccc1NC(=O)c1ccccc1N | 236
O=C(Cn1ccc2ccccc2c1=O)NCCC(=O)N1CCN(c2cccc(C(F)(F)F)c2)CC1 | 232
Cc1ccc(-n2c(SCC(=O)Nc3nccs3)nc3c(c2=O)SCC3)cc1 | 83
CCOC(=O)N1CCC(NC(=O)C2CCCN(Cc3nc(-c4cccc(Cl)c4)oc3C)C2)CC1 (stereo not given) | 33
Cc1oc(-c2ccccc2F)nc1CN1CCC(C(=O)NC2CC2)CC1 | 363
Cc1oc(-c2cccc(Cl)c2)nc1CN1CCCC(C(=O)NCCCN2CCOCC2)C1 (stereo not given) | 22
O=C(NCCCN1CCN(c2ccccc2F)CC1)C1CCC(=O)N1C1CCCC1 (stereo not given) | 60
COc1cccc(Oc2cnc(N)nc2-c2ccc(OC)cc2O)c1 | 9
Cc1oc(-c2ccc(Cl)cc2)nc1CN1CCCC(C(=O)N2CCN(C(=O)c3ccco3)CC2)C1 (stereo not given) | 19
O=C(CCn1c(=O)[nH]c2ccccc2c1=O)NCCCN1CCN(c2cccc(Cl)c2)CC1 | 14
Cc1ccccc1-c1nc(CN2CCC(C(=O)NCc3cccnc3)CC2)c(C)o1 | 268
Cc1ccc(Cn2ccc(NC(=O)c3cc(-c4ccc(Br)cc4)on3)n2)cc1 | 257
COc1ccc2c(c1)CCc1c(C(=O)Nc3cc(C)n(Cc4ccc(Cl)cc4)n3)noc1-2 | 43
CCc1ncc(C(O)c2cccc(OC)c2OC)n1C (stereo not given) | 285
